# Values joined by “and” are separate entries in the source; they are usually repeats but may differ in a detail not shown here. Identical values can stand only once. Results filed as inconclusive are left out. Entries that show only a call come without a potency. A structure can be active in one record and inactive in another. Unmarked numbers belong to inactive results. Active and inactive are the calls of the source. Calls follow the shape of the dose curve; as a rule, active = well fitted curve in the direction sought with a large enough effect; inconclusive = small, poorly fitted or top-dose-only effect, or another doubt; inactive = no such curve, though single readings can be large; an effect the other way counts as inactive or inconclusive.
# Assays:
# CRL-7250 = normal cell line; assay: Cytotoxic Profiling of Annotated Libraries Using Quantitative High-Throughput Screening (AID 1296008); conditions: Five cell lines viability, CellTiter-Glo ATP luminescence, 48-72 h; max response: active compounds read low; also: nearly all actives have a fitted effect of over 60% in size; also: potency is read from the fitted curve at half-maximal effect
# Outline: (§1)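 Cytotoxicity was measured as CellTiter-Glo ATP luminescence, read after 10 min at room temperature. Compound treatment of the cells lasted 48 or 72 hr at 37 degrees Celsius in a qHTS format.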
# HEK293 = assay: as above; conditions: Five cell lines viability, CellTiter-Glo ATP luminescence, 48-72 h; max response: active compounds read low
# Outline: as §1
# HaCat [1] = assay: as above; conditions: Five cell lines viability, CellTiter-Glo ATP luminescence, 48-72 h; max response: active compounds read low
# Outline: as §1
# KB-3-1 = assay: as above; conditions: Five cell lines viability, CellTiter-Glo ATP luminescence, 48-72 h; max response: active compounds read low
# Outline: as §1
# NIH3T3 [2] = assay: as above; conditions: Five cell lines viability, CellTiter-Glo ATP luminescence, 48-72 h; max response: active compounds read low
# Outline: as §1
# HACAT [3] = assay: qHTS assay to identify novel small-molecules to repurpose for Merkel cell carcinoma treatment (AID 1296009); conditions: MCC and control cell lines, CellTiter-Glo viability, 72 h; at 44.8 µM (top of the series) unless noted; also: nearly all actives have a fitted effect of over 60% in size; also: potency is read from the fitted curve at half-maximal effect
# Outline: (§2)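 Cell viability measured by CellTiter-Glo following 72 hr compound treatment at 37 degree celsius, with NPC and MIPE libraries tested in 8- and 11-point concentration series.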
# MCC-13 = assay: as above; conditions: MCC and control cell lines, CellTiter-Glo viability, 72 h; series mostly up to 46 µM
# Outline: as §2
# MCC-26 = assay: as above; conditions: MCC and control cell lines, CellTiter-Glo viability, 72 h; series mostly up to 46 µM
# Outline: as §2
# MKL-1 = assay: as above; conditions: MCC and control cell lines, CellTiter-Glo viability, 72 h; series mostly up to 46 µM
# Outline: as §2
# MKL-2 = assay: as above; conditions: MCC and control cell lines, CellTiter-Glo viability, 72 h; series mostly up to 46 µM
# Outline: as §2
# UISO = assay: as above; conditions: MCC and control cell lines, CellTiter-Glo viability, 72 h; series mostly up to 46 µM
# Outline: as §2
# WaGa = assay: as above; conditions: MCC and control cell lines, CellTiter-Glo viability, 72 h; series mostly up to 46 µM
# Outline: as §2
# C33A = assay: Primary qHTS to identify gynecologic anti-cancer compounds using libraries of approved drugs and bioactive compounds (AID 1345084); conditions: Gynecologic cancer cell panel viability, ATPlite luminescence, 48 h; series mostly up to 57.5 µM; also: nearly all actives have a fitted effect of over 55% in size; also: potency is read from the fitted curve at half-maximal effect
# Outline: (§3)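 Luminescence from the ATPlite ATP-monitoring reagent indicates viable cell number; lower signal means cytotoxicity. Cells received compound 16 h after seeding and were exposed for 48 h across five concentrations.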
# CAOV3 = assay: as above; conditions: Gynecologic cancer cell panel viability, ATPlite luminescence, 48 h; series mostly up to 57.5 µM
# Outline: as §3
# CASKI = assay: as above; conditions: Gynecologic cancer cell panel viability, ATPlite luminescence, 48 h; series mostly up to 57.5 µM
# Outline: as §3
# NIH3T3 [4] = assay: qHTS assay to identify novel small-molecules to repurpose for Merkel cell carcinoma treatment (AID 1296009); conditions: MCC and control cell lines, CellTiter-Glo viability, 72 h; series mostly up to 44.8 µM; also: nearly all actives have a fitted effect of over 60% in size; also: potency is read from the fitted curve at half-maximal effect
# Outline: as §2
# HEK293T = assay: as above; conditions: MCC and control cell lines, CellTiter-Glo viability, 72 h; at 44.8 µM (top of the series) unless noted
# Outline: as §2
# TAB113 = assay: qHTS profiling for inhibitors of Plasmodium falciparum proliferation (AID 504749); also: nearly all actives have a fitted effect of over 60% in size; conditions: P. falciparum in erythrocytes, SYBR Green DNA, 72 h; series mostly up to 28.7 µM
# Outline: (§4)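 In a 72 h erythrocytic culture (37 C, humidified, 5% CO2) at 2.5% hematocrit and 0.3% starting parasitemia, compounds were tested; SYBR Green I in detergent lysis buffer stained parasite DNA overnight.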
# TAB165 = assay: as above; conditions: P. falciparum in erythrocytes, SYBR Green DNA, 72 h; series mostly up to 28.7 µM
# Outline: as §4
# W2 = assay: as above; conditions: P. falciparum in erythrocytes, SYBR Green DNA, 72 h; series mostly up to 28.7 µM
# Outline: as §4
smiles,measurement,setting,value
CCCCn1c(=O)n(Cc2ccccc2F)c(=O)c2[nH]c(Cc3ccc(NC(C)=O)cc3)nc21,max response,CRL-7250,-20% and 4.17%
same,max response,HEK293,-5.59% and -2.73%
same,max response,HaCat [1],-7.85%
same,outcome,HaCat [1],inactive
same,max response,KB-3-1,-6.11%
same,outcome,KB-3-1,inactive
same,max response,NIH3T3 [2],-1.2% and 4.04%
same,outcome,HACAT [3],inactive
same,Potency,MCC-13,inactive
same,Potency,MCC-26,inactive
same,Potency,MKL-1,inactive
same,Potency,MKL-2,inactive
same,Potency,UISO,inactive
same,Potency,WaGa,inactive
same,Potency,C33A,inactive
same,Potency,CAOV3,inactive
same,Potency,CASKI,inactive
COC(=O)N1CCN(Cc2cccc(NC(=O)Nc3ccc(C)nc3)c2F)CC1,max response,CRL-7250,-17.2%
same,outcome,CRL-7250,inactive
same,max response,HaCat [1],3.64% and 2.27%
same,max response,KB-3-1,-23.5%
same,max response,NIH3T3 [2],-1.49%
same,outcome,NIH3T3 [2],inactive
same,Potency,MCC-13,inactive
same,Potency,MCC-26,inactive
same,Potency,MKL-1,inactive
same,Potency,MKL-2,inactive
same,Potency,NIH3T3 [4],inactive
same,Potency,UISO,inactive
same,Potency,WaGa,inactive
same,Potency,C33A,inactive
same,Potency,CAOV3,inactive
same,Potency,CASKI,inactive
CCN1C[C@H](C)n2c(c(O)c3c(=O)n(Cc4ccc(F)c(Cl)c4)nc(C(=O)NC)c32)C1=O,max response,CRL-7250,-6.85%
same,outcome,CRL-7250,inactive
same,max response,HEK293,1.12%
same,outcome,HEK293,inactive
same,max response,HaCat [1],-5.77% and -3.93%
same,max response,KB-3-1,3.26% and 8.63%
same,outcome,KB-3-1,inactive
same,max response,NIH3T3 [2],0.921% and -1.89%
same,outcome,HEK293T,inactive
same,Potency,MCC-13,inactive
same,Potency,MCC-26,inactive
same,Potency,MKL-1,inactive
same,Potency,MKL-2,inactive
same,Potency,UISO,inactive
same,Potency,WaGa,inactive
same,Potency,C33A,inactive
same,Potency,CAOV3,inactive
same,Potency,CASKI,inactive
COc1ccc(-c2cc(=O)c3c(O)cc(O[C@@H]4O[C@H](CO[C@@H]5O[C@@H](C)[C@H](O)[C@@H](O)[C@@H]5O)[C@@H](O)[C@H](O)[C@@H]4O)cc3o2)cc1O,max response,CRL-7250,-4.94%
same,outcome,HEK293,inactive
same,outcome,HaCat [1],inactive
same,max response,KB-3-1,-0.879%
same,outcome,NIH3T3 [2],inactive
same,outcome,HACAT [3],inactive
same,outcome,HEK293T,inactive
same,Potency,MCC-13,inactive
same,Potency,MCC-26,inactive
same,Potency,MKL-1,inactive
same,Potency,MKL-2,inactive
same,Potency,NIH3T3 [4],inactive
same,Potency,UISO,inactive
same,Potency,WaGa,inactive
NS(=O)(=O)c1cc(Cl)c(Cl)c(S(N)(=O)=O)c1,Potency,TAB113,inactive
same,Potency,TAB165,inactive
same,Potency,W2,inactive
same,max response,CRL-7250,0.0999%
same,outcome,CRL-7250,inactive
same,max response,HEK293,0.982%
same,outcome,HEK293,inactive
same,max response,HaCat [1],-2.36%
same,outcome,HaCat [1],inactive
same,max response,KB-3-1,1.19% and 6.82% and 0.356%
same,max response,NIH3T3 [2],-19% and 0.0909%
same,outcome,HACAT [3],inactive
same,outcome,HEK293T,inactive
same,Potency,MCC-13,inactive
same,Potency,MCC-26,inactive
same,Potency,MKL-1,inactive
same,Potency,MKL-2,inactive
same,Potency,UISO,inactive
same,Potency,WaGa,inactive
same,Potency,C33A,inactive
same,Potency,CAOV3,inactive
same,Potency,CASKI,inactive
CC(=O)N1CCN(c2ccc(OCc3nn(C)c(C)c3-c3cccc4c(CCCOc5cc(C)c(Cl)c(C)c5)c(C(=O)O)n(Cc5cccnc5)c34)cc2)CC1,max response,CRL-7250,4.49%
same,outcome,HEK293,inactive; activator
same,outcome,HaCat [1],inactive
same,max response,KB-3-1,1.85%
same,outcome,NIH3T3 [2],inactive
same,outcome,HACAT [3],inactive
same,outcome,HEK293T,inactive; activator
same,Potency,MCC-13,inactive
same,Potency,MCC-26,inactive
same,Potency,MKL-1,inactive
same,Potency,MKL-2,14.8 µM (active)
same,Potency,NIH3T3 [4],inactive
same,Potency,UISO,inactive
same,Potency,WaGa,11.8 µM (active)
CN1c2ccccc2C(=O)N2CCc3c([nH]c4ccccc34)C21 (stereo not drawn),max response,CRL-7250,4.95%
same,Potency,HEK293,1.64 µM (active)
same,max response,HEK293,-2.28%
same,max response,HaCat [1],-3.12%
same,Potency,KB-3-1,5.17 µM (active)
same,max response,KB-3-1,1.03%
same,max response,NIH3T3 [2],-8.68%
same,Potency,MCC-13,inactive
same,Potency,MCC-26,inactive
same,Potency,MKL-1,inactive
same,Potency,MKL-2,inactive
same,Potency,UISO,inactive
same,Potency,WaGa,inactive
same,Potency,CASKI,7.08 µM (active)
c1ccc(CNc2nc(N3CCOc4ccccc43)nc3c2CCCC3)cc1,max response,CRL-7250,3.99%
same,outcome,CRL-7250,inactive
same,max response,HaCat [1],-18.6% and -15.3%
same,max response,KB-3-1,8.67% and -13.6%
same,max response,NIH3T3 [2],3.56%
same,outcome,NIH3T3 [2],inactive
same,Potency,MCC-13,inactive
same,Potency,MCC-26,inactive
same,Potency,MKL-1,inactive
same,Potency,MKL-2,inactive
same,Potency,NIH3T3 [4],inactive
same,Potency,UISO,inactive
same,Potency,WaGa,inactive
same,Potency,C33A,inactive
same,Potency,CAOV3,inactive
same,Potency,CASKI,inactive
CC1=C(C(=O)Nc2cc3cn[nH]c3cc2F)C(c2ccc(C(F)(F)F)cc2)CC(=O)N1 (stereo not drawn),max response,CRL-7250,1.25%
same,outcome,CRL-7250,inactive
same,outcome,HEK293,inactive
same,max response,HaCat [1],3.22%
same,outcome,HaCat [1],inactive
same,max response,KB-3-1,1.78% and 8.86%
same,max response,NIH3T3 [2],-7.07%
same,outcome,HACAT [3],inactive
same,outcome,HEK293T,inactive
same,Potency,MCC-26,inactive
same,Potency,MKL-1,inactive
same,Potency,MKL-2,inactive
same,Potency,UISO,inactive
same,Potency,C33A,inactive
same,Potency,CAOV3,inactive
same,Potency,CASKI,inactive
O=C(c1ccc(C(=O)N2CCC(N3CCCC3)CC2)c(Nc2ccccc2)c1)N1CCC(N2CCCC2)CC1,max response,CRL-7250,-2.66% and 0.948%
same,max response,HEK293,-1.83% and -8.97%
same,outcome,HaCat [1],inactive
same,max response,KB-3-1,-1.29% and -4.53%
same,max response,NIH3T3 [2],-1.45%
same,outcome,NIH3T3 [2],inactive
same,outcome,HACAT [3],inactive
same,Potency,MCC-13,inactive
same,Potency,MCC-26,inactive
same,Potency,MKL-1,inactive
same,Potency,MKL-2,inactive
same,Potency,NIH3T3 [4],inactive
same,Potency,UISO,inactive
same,Potency,WaGa,inactive
same,Potency,C33A,inactive
same,Potency,CASKI,inactive

# From PubChem BioAssay (NCATS)
